The list is not random: actives were taken first. Their share in the collection is about 5.4%.
PP5 inh: PP5 phosphatase inhibitors, primary screen, biochemical, fluorescence; Serine/threonine-protein phosphatase 5 (Homo sapiens), P53041; purified PP5c, OMFP substrate fluorescence; inhibition, % at 6.7 µM; actives 0.18% (n = 320,000); AID 1987, 2009;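 active = inhibition above the campaign's mean inhibition across all tested compounds plus 3 SD, cut at about 9.5% in these data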;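 note: 0% = DMSO only and 100% = 100 µM cantharidin control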
CSC inhib: cancer stem cell viability inhibitors, primary screen, luminescence. cancer stem cell-like cells viability. inhibition, % at 7.5 µM. actives 1.1% (n = 300,000); in the data active = inhibition above about 75%; inconclusive = no clear call, values can overlap the other calls; tested in HMLE shEcad cells
Calb FLC: C. albicans growth inhibition with fluconazole, primary screen, CaCi-2 strain, Alamar Blue fluorescence; actives 0.57% (n = 300,000); C. albicans CaCi-2 (fluconazole-resistant clinical isolate) + fluconazole, 48 h; growth inhibition, % (test concentration not listed); AID 1979, 2009;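 active = growth inhibition above about 58% in most replicates, limit read from the data, passing the limit was not always enough; inconclusive = exactly half the replicates above a set limit; inactive = most replicates below a set limit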;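 note: all wells also contain fluconazole at 8 µg/ml as a sub-toxic cotreatment; 0% = median of DMSO wells and 100% = median of geldanamycin control wells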
ALR inh: inhibitors of human ALR sulfhydryl oxidase, primary screen, biochemical, H2O2 detection, HRP-luminol luminescence, single point. purified ALR, DTT oxidation. inhibition, % (no concentration beside the values). actives 3.8% (n = 290,000);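 active = mean replicate inhibition above about 79%, with every replicate also reaching it, limit read from the data; inconclusive = only one of the two criteria met; inactive = mean below limit and not every replicate reaching it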
Target sequence (P55789 whole entry, looked up): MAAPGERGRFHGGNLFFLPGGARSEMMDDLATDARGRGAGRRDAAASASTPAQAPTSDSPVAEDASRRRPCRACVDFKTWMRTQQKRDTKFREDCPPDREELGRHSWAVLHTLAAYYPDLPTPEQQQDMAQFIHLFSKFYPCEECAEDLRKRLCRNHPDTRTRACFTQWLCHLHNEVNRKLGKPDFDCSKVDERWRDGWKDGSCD
PP1 counter: PP1-alpha phosphatase inhibitors, primary screen, counter-screen for PP5 inhibitor project, biochemical, fluorescence, OMFP substrate, single point; purified PP1alpha; inhibition, % at 6.7 µM; actives 0.9% (n = 320,000); AID 2235, 2010;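 active = inhibition above the mean inhibition of all tested compounds plus 3 SD, computed separately for each screening campaign, cut at about 15% in these data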
The depositor's hits bear a star.

Cc1nc(C)c(-c2csc(N)n2)s1 was read as PP5 inh -3, CSC inhib -2, Calb FLC -3, ALR inh 91* and PP1 counter -2.
`CN(C)c1cccc2c(/C=N/O)ccc(N(C)C)c12` gave PP5 inh 2, CSC inhib -12, Calb FLC 24, ALR inh 89* and PP1 counter 0.
Screening O=c1c(OC2OC(CO)C(O)C(O)C2OC2OC(CO)C(O)C(O)C2O)c(-c2ccc(O)cc2)oc2cc(O)cc(O)c12 (centres undefined) returned PP5 inh 3, CSC inhib -4, ALR inh 23 and PP1 counter -8.
Cc1noc(C)c1CSCC(=O)NC1=NCCS1 was read as PP5 inh 1, CSC inhib -3, Calb FLC 10, ALR inh 97* and PP1 counter 3.
`NS(=O)(=O)c1ccc(CCNC(=O)c2ccc3c(c2)N(Cc2ccccc2)CCS3)cc1` gave PP5 inh 4, CSC inhib -6, Calb FLC 22, ALR inh 18 and PP1 counter 5.
`O=C1c2ccccc2C(=O)N1CCOc1ccccc1Cl` gave PP5 inh 2, CSC inhib -4, Calb FLC -5, ALR inh -12 and PP1 counter 2.
`OCc1ccnc2c(O)cccc12` gave PP5 inh 2, CSC inhib 2, Calb FLC 107*, ALR inh -20 and PP1 counter 2.
`Cc1cccc(NC2=C(NCCO)C(=O)c3ccccc3C2=O)c1` gave PP5 inh 4, CSC inhib 18, Calb FLC -2, ALR inh 99* and PP1 counter 4.
CCN1CCCc2cc(CN(CCN3CCOCC3)C(=S)Nc3cc(F)cc(F)c3)ccc21 was read as PP5 inh 0, CSC inhib 3, Calb FLC -6, ALR inh 94* and PP1 counter 4.
`CC(C)OCCCn1c(-c2ccco2)nc2nc3ccccc3nc21` gave PP5 inh 4, CSC inhib 8, Calb FLC -3, ALR inh 98* and PP1 counter -2.
O=C(NC(=S)Nc1ccc(F)c([N+](=O)[O-])c1)c1ccccc1F was read as PP5 inh 4, CSC inhib 2, Calb FLC 30, ALR inh 22 and PP1 counter 0.
Screening Cc1c(-c2ccccc2)nc2ccccc2c1C(=O)Oc1ccc([N+](=O)[O-])cc1 returned PP5 inh -9, CSC inhib 29, Calb FLC 3, ALR inh -2 and PP1 counter -4.
O=C(N/N=C/c1ccc(OC(=O)c2ccccc2)c([N+](=O)[O-])c1)c1ccc(O)cc1 was read as PP5 inh 0, CSC inhib 10, Calb FLC 17, ALR inh 94* and PP1 counter 2.
For Cn1c(-c2ccccc2)cc(=O)c2ccccc21 the results were PP5 inh -2, CSC inhib 6, Calb FLC 12, ALR inh -1 and PP1 counter -4.
c1ccc(-c2ccc(CN3CCSCC3)cc2)cc1 was read as PP5 inh -4, CSC inhib 11, Calb FLC 3, ALR inh 0 and PP1 counter -2.
`COc1ccc(Nc2ccc(Cl)cc2)c(C(=O)O)c1` gave PP5 inh 0, CSC inhib 6, Calb FLC 20, ALR inh 99* and PP1 counter -1.
For Cc1ccc(C2OCC3(CO2)COC(c2ccc(C)cc2)OC3)cc1 (centres undefined) the results were PP5 inh 0, CSC inhib 6, Calb FLC -4, ALR inh -7 and PP1 counter 1.
COCCNC(=O)c1cc2c3ccccc3n(C)c2s1 was read as PP5 inh 2, CSC inhib -15, Calb FLC -3, ALR inh 99* and PP1 counter 0.
For CN1CCC(N(C)S(=O)(=O)c2ccc(F)cc2F)CC1 the results were PP5 inh -1, CSC inhib -18, Calb FLC -7, ALR inh 0 and PP1 counter -3.
Screening COc1ccc(C2NC(C(=O)O)Cc3c2[nH]c2ccccc32)cc1OC (centres undefined) returned PP5 inh 2, CSC inhib 7, Calb FLC 20, ALR inh -9 and PP1 counter 0.
